According to PubChem BioAssay (Tox21):
Several values for one entry are separate records, joined by “and”; a condition that tells them apart may be missing. Equal values may be shown once. Inconclusive results are not listed. Some compounds were tested as several samples or in several runs, with calls that do not always agree. Activity calls are given as the source filed them. Calls come from the whole dose curve; as a rule, active = well fitted curve in the direction sought with a large enough effect in the repeat runs; inconclusive = weak or mixed curves; inactive = no such curve, though single readings can be large; an effect the other way counts as inactive or inconclusive.

Tests used:
[1] = qHTS RealTime-Glo MT Cell Viability Assay in HepG2 cells - 40 hour (AID 1224870); note: nearly all actives have a fitted effect of over 50% in size
How it was run: (§1)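 HepG2 cells mixed with RealTime-Glo MT reagents (NanoLuc plus cell-permeant prosubstrate) were seeded at 600 cells/well, incubated 5 h at 37 C/5% CO2, then pinned with compounds in DMSO; nonlytic luminescence tracked viability during 40 h treatment.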

[2] = A CellTox Green Cytotoxicity Assay to monitor cytotoxicity in HEK293 cells - 40 hour (AID 1224871); note: nearly all actives have a fitted effect of over 45% in size; note: potency is the fitted concentration of half-maximal effect
How it was run: (§2)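 Fluorescence intensity, read at 0, 8, 16, 24, 32 and 40 h of compound treatment, reflected dye binding to DNA of dead HEK293 cells; compounds (23 nL, DMSO) were added 5 h after plating cells with reagent.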

[3] = qHTS RealTime-Glo MT Cell Viability Assay in HEK293 cells - 16 hour (AID 1224872); note: top concentration of the series differs between compounds; nearly all actives have a fitted effect of over 50% in size
How it was run: (§3)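 Viability tracked continuously by luminescence as live cells reduce a prosubstrate for NanoLuc; HEK293 cells preincubated 5 h, compound-treated at 37 C, and read at 0, 8, 16, 24, 32 and 40 h.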

[4] = qHTS RealTime-Glo MT Cell Viability Assay in HepG2 cells - 8 hour (AID 1224873); note: nearly all actives have a fitted effect of over 55% in size
How it was run: as §1

[5] = qHTS RealTime-Glo MT Cell Viability Assay in HEK293 cells - 40 hour (AID 1224874); conditions: RealTime-Glo luminescence; max response: stronger effect = lower value; note: nearly all actives have a fitted effect of over 50% in size; note: potency is the fitted concentration of half-maximal effect
How it was run: (§4)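 Viable HEK293 cells reduce a cell-permeant prosubstrate; the product diffuses out and is consumed by NanoLuc in the medium to give light. Compounds went in after a 5 h incubation and plates were read over the treatment course.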

[6] = A CellTox Green Cytotoxicity Assay to monitor cytotoxicity in HepG2 cells - 16 hour (AID 1224876); note: nearly all actives have a fitted effect of over 45% in size; note: potency is the fitted concentration of half-maximal effect
How it was run: (§5)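 Using 1536-well format, dye-containing HepG2 suspension was seeded, allowed 5 h at 37 C/5% CO2, dosed by pintool with compounds, positive and negative controls, and imaged for fluorescence across 40 h.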

[7] = qHTS RealTime-Glo MT Cell Viability Assay in HepG2 cells - 32 hour (AID 1224877); note: nearly all actives have a fitted effect of over 55% in size
How it was run: (§6)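 Viability was tracked continuously by NanoLuc luminescence from prosubstrate reduced by living HepG2 cells, at successive time points over 40 h of compound exposure. Cells with reagent were preincubated 5 h at 37 °C before compound addition.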

[8] = A CellTox Green Cytotoxicity Assay to monitor cytotoxicity in HepG2 cells - 24 hour (AID 1224878); note: nearly all actives have a fitted effect of over 45% in size
How it was run: as §5

[9] = qHTS RealTime-Glo MT Cell Viability Assay in HEK293 cells - 0 hour (AID 1224880); note: top concentration of the series differs between compounds; nearly all actives have a fitted effect of over 45% in size
How it was run: as §4

[10] = A CellTox Green Cytotoxicity Assay to monitor cytotoxicity in HEK293 cells - 32 hour (AID 1224881); note: nearly all actives have a fitted effect of over 40% in size; note: potency is the fitted concentration of half-maximal effect
How it was run: as §2

[11] = A CellTox Green Cytotoxicity Assay to monitor cytotoxicity in HepG2 cells - 0 hour (AID 1224882); note: nearly all actives have a fitted effect of over 35% in size
How it was run: as §5

[12] = A CellTox Green Cytotoxicity Assay to monitor cytotoxicity in HEK293 cells - 8 hour (AID 1224884); note: nearly all actives have a fitted effect of over 35% in size
How it was run: as §2

[13] = qHTS RealTime-Glo MT Cell Viability Assay in HepG2 cells - 16 hour (AID 1224885); note: nearly all actives have a fitted effect of over 50% in size
How it was run: as §6

[14] = qHTS RealTime-Glo MT Cell Viability Assay in HEK293 cells - 24 hour (AID 1224886)
How it was run: as §3

[15] = qHTS RealTime-Glo MT Cell Viability Assay in HEK293 cells - 8 hour (AID 1224887)
How it was run: as §4

[16] = A CellTox Green Cytotoxicity Assay to monitor cytotoxicity in HEK293 cells - 16 hour (AID 1224888); note: nearly all actives have a fitted effect of over 35% in size
How it was run: as §2

[17] = qHTS RealTime-Glo MT Cell Viability Assay in HepG2 cells - 0 hour (AID 1224889); note: nearly all actives have a fitted effect of over 50% in size
How it was run: as §6

[18] = A CellTox Green Cytotoxicity Assay to monitor cytotoxicity in HepG2 cells - 40 hour (AID 1224879); note: nearly all actives have a fitted effect of over 40% in size
How it was run: as §5

[19] = A CellTox Green Cytotoxicity Assay to monitor cytotoxicity in HepG2 cells - 32 hour (AID 1224883); note: nearly all actives have a fitted effect of over 50% in size
How it was run: as §5

[20] = A CellTox Green Cytotoxicity Assay to monitor cytotoxicity in HEK293 cells - 24 hour (AID 1224875)
How it was run: as §2
% is set by controls: 0 for no effect and ±100 for the full control effect.

CC(C)(CC(=O)O)C(=O)O
inactive: Potency [1] | Potency [2] | Potency [3] | Potency [4] | max response [5] 0.211% | Potency [6] | Potency [7] | Potency [8] | Potency [9] | Potency [10] | Potency [11] | Potency [12] | Potency [13] | Potency [14] | Potency [15] | Potency [16] | Potency [17]

CCCCCCCCCCCC
inactive: Potency [1] | Potency [2] | Potency [3] | Potency [4] | max response [5] 0.33% | Potency [6] | Potency [7] | Potency [8] | Potency [18] | Potency [9] | Potency [10] | Potency [11] | Potency [19] | Potency [12] | Potency [13] | Potency [14] | Potency [15] | Potency [16] | Potency [17]

COC(=O)c1c(Cl)c(Cl)c(C(=O)OC)c(Cl)c1Cl
inactive and 77.6 nM (active): Potency [6]
inactive: Potency [1] | Potency [4] | max response [5] -27.2% | Potency [7] | Potency [8] | Potency [9] | Potency [19] | Potency [12] | Potency [13] | Potency [16] | Potency [17]
inactive and 38.9 µM (active): Potency [2]
inactive and 43.6 µM (active): Potency [10]

CCCCC/C=C\CCC=O
inactive: Potency [1] | Potency [2] | Potency [3] | Potency [4] | max response [5] 1.73% | Potency [6] | Potency [7] | Potency [8] | Potency [18] | Potency [9] | Potency [10] | Potency [19] | Potency [12] | Potency [13] | Potency [14] | Potency [15] | Potency [16] | Potency [17]

CC(C)NC(=O)NC(C)C
inactive: Potency [2] | Potency [3] | Potency [4] | max response [5] 4.41% | Potency [20] | Potency [6] | Potency [7] | Potency [8] | Potency [18] | Potency [9] | Potency [10] | Potency [11] | Potency [19] | Potency [12] | Potency [13] | Potency [14] | Potency [15] | Potency [16] | Potency [17]

CC(C)(c1ccc(O)cc1)c1ccc(O)cc1
inactive and 17.7 µM (active): Potency [2]
inactive: Potency [1] | Potency [4] | Potency [20] | Potency [6] | Potency [7] | Potency [8] | Potency [18] | Potency [9] | Potency [10] | Potency [11] | Potency [19] | Potency [12] | Potency [13] | Potency [16] | Potency [17]
active: Potency [5] 48 µM

C[C@H](NC(CCc1ccccc1)C(=O)O)C(=O)N1CCC[C@H]1C(=O)O (stereo partly specified)
inactive: Potency [2] | Potency [3] | Potency [4] | max response [5] -70.9% | Potency [20] | Potency [6] | Potency [7] | Potency [8] | Potency [18] | Potency [9] | Potency [10] | Potency [11] | Potency [19] | Potency [12] | Potency [13] | Potency [14] | Potency [15] | Potency [16] | Potency [17]

CCCN1CCCC[C@H]1C(=O)Nc1c(C)cccc1C
inactive: Potency [1] | Potency [2] | Potency [3] | Potency [4] | max response [5] 3.8% | Potency [6] | Potency [7] | Potency [8] | Potency [9] | Potency [10] | Potency [11] | Potency [19] | Potency [12] | Potency [13] | Potency [14] | Potency [16] | Potency [17]

O=C1CC2CC1C1CCCC21 (stereo unspecified)
inactive: Potency [1] | Potency [3] | Potency [4] | max response [5] -4.86% | Potency [6] | Potency [7] | Potency [8] | Potency [18] | Potency [9] | Potency [11] | Potency [19] | Potency [13] | Potency [14] | Potency [15] | Potency [17]

COc1cc(C(=O)N2CCCCCCC2)cc(OC)c1OC
inactive: Potency [1] | Potency [2] | Potency [3] | Potency [4] | max response [5] 9.63% | Potency [6] | Potency [7] | Potency [8] | Potency [18] | Potency [9] | Potency [10] | Potency [11] | Potency [19] | Potency [12] | Potency [13] | Potency [14] | Potency [15] | Potency [16] | Potency [17]

O=C(CCCN1CCN(c2ccccn2)CC1)c1ccc(F)cc1
inactive: Potency [1] | Potency [2] | Potency [4] | Potency [20] | Potency [6] | Potency [7] | Potency [8] | Potency [18] | Potency [9] | Potency [10] | Potency [11] | Potency [19] | Potency [12] | Potency [13] | Potency [16] | Potency [17]

CC(C[N+](C)(C)C)OC(N)=O (stereo unspecified)
inactive: Potency [1] | Potency [2] | Potency [3] | Potency [4] | max response [5] 4.17% | Potency [6] | Potency [7] | Potency [8] | Potency [18] | Potency [9] | Potency [10] | Potency [19] | Potency [12] | Potency [13] | Potency [14] | Potency [15] | Potency [16] | Potency [17]

O=C[C@H](O)[C@@H](O)[C@H](O)[C@H](O)CO
inactive: Potency [1] | Potency [2] | Potency [3] | Potency [4] | max response [5] 17.2% | Potency [6] | Potency [7] | Potency [8] | Potency [18] | Potency [9] | Potency [10] | Potency [19] | Potency [12] | Potency [13] | Potency [14] | Potency [15] | Potency [16] | Potency [17]
